The source of these data is PubChem BioAssay AID540256 (National Center for Advancing Translational Sciences (NCATS), 2011).

In all, about 300,000 compounds went through this assay and about 3,700 (1.2%) were called active. Not shown: some 20% with an inconclusive outcome. Calls come from the whole dose curve; tested in HEK293 cells. Only a selection was taken, and actives are over-represented in it overall.
% is set by controls: 0 for no effect and ±100 for the full control effect; potency is the fitted concentration of half-maximal effect.

The nature of the experiment: qHTS for Inhibitors of binding or entry into cells for Lassa Virus. Note: nearly all actives have a fitted effect of over 50% in size. Particulars: Lassa virus pseudotype entry inhibition, cell reporter; series mostly up to 37.9 µM; activity change, negative = inhibition: at the top concentration. For orientation: qHTS replaces the single test concentration by a dilution series.
As to `O=C(N/N=C/c1ccc(O)c2ccccc12)c1cccnc1`, the “activity change, negative = inhibition” value was 16.8% (inactive). As for `O=[N+]([O-])c1ccc(N=NNc2ccc([N+](=O)[O-])cc2)cc1`, the “activity change, negative = inhibition” value was -8.18% [at 46.1 µM] (inactive). Still for that read-out and setting: as for `CCOc1ccc(-n2c(O)c(/C=N/Nc3nnc(C)c(=O)[nH]3)c3ccccc3c2=O)cc1`, the figure is -1.29% (inactive). For the compound `CN(C)S(=O)(=O)c1cccc(NC(=O)Cc2ccsc2)c1`, the Potency was 2.82 µM (active). For `COc1cc(C(=S)N2CCOCC2)cc(OC)c1OC(=O)c1ccc([N+](=O)[O-])cc1[N+](=O)[O-]`, the “activity change, negative = inhibition” value was -14.6% (inactive). Same read-out and setting: next, `Nc1ccc(Oc2ccc(Cl)cc2)cc1`: -16.1% (inactive). Regarding `O=C1/C(=C\c2ccc([N+](=O)[O-])cc2)CS(=O)(=O)C/C1=C/c1ccc([N+](=O)[O-])cc1`, the Potency is 3.55 µM (active). With `O=C(c1cc(COc2cccc(C(F)(F)F)c2)on1)N1CCSCC1`, the “activity change, negative = inhibition” value is -13% (inactive).

For `CCOC(=O)N1CCN(C(=O)c2ccccc2N(Cc2ccccc2)S(=O)(=O)c2ccc(OC)cc2)CC1`, the Potency was 7.08 µM (active). Regarding `O=C(Nc1ncccc1O)c1ccc(S(=O)(=O)N2CCCC2)cc1`, the “activity change, negative = inhibition” value is -16.6% (inactive).

Take `CC(=NNC(=S)N1CCCCCC1)c1ccccn1`: the Potency was 0.316 µM (active). On to `O=S(=O)(Nc1ccc2ccccc2c1)N1CCCCC1`, for which the “activity change, negative = inhibition” value is -23.8% [at 46.1 µM] (inactive).

For `COc1cccc(-c2n[nH]c3c2C(c2cccc(O)c2)N(C)C3=O)c1` (stereo unspecified), the “activity change, negative = inhibition” value is -0.126% [at 46.1 µM] (inactive). As for `Cn1cc(/C=C/c2nc3ccccc3c(=O)n2-c2cccc([N+](=O)[O-])c2)c2ccccc21`, the “activity change, negative = inhibition” value was 4.13% (inactive). As for `COC(=O)CC(CC(=O)OC)n1cccc1`, the “activity change, negative = inhibition” value is 19.3% [at 46.1 µM] (inactive).

`CCOc1ccc2[nH]c(=O)c(CN(CCCO)S(=O)(=O)c3ccc(F)cc3)cc2c1`: the “activity change, negative = inhibition” value was -23% (inactive). Turning to `COc1cc(C(c2c(NC(=O)c3ccco3)sc(C)c2C)N2CCOCC2)cc(OC)c1OC` (stereo unspecified), the “activity change, negative = inhibition” value is -2.37% (inactive). Consider `COc1ccc(Cc2nnc(N/N=C/c3ccccc3O)[nH]c2=O)cc1OC`, for which the Potency is 3.98 µM (active).

Take `Cc1ccc(NC(=O)c2oc3ccc(S(=O)(=O)N4CCCCC4)cc3c2C)cc1Cl`: the “activity change, negative = inhibition” value was -5.77% [at 46.1 µM] (inactive). In the case of `O=C(O)c1cnn2c(C(F)(F)F)cc(-c3ccccc3)nc12`, the “activity change, negative = inhibition” value was 4.58% (inactive). Still for that read-out and setting: as for `COCC(C)n1c(SCC(=O)NC2CCCCC2C)nc2ccccc2c1=O` (stereo unspecified), the figure is -23.2% (inactive). Consider `COc1ccc(CCNS(=O)(=O)c2cc(-c3cc(C)no3)ccc2C)cc1OC`, for which the “activity change, negative = inhibition” value was -8% [at 46.1 µM] (inactive). For the compound `Cc1ccc(CNC(=O)c2c(-c3ccccc3)noc2C)cc1`, the “activity change, negative = inhibition” value was 16.7% [at 46.1 µM] (inactive).

For `CCc1ccc(C(=O)C(C)OC(=O)CN2C(=O)NC3(CCCC3)C2=O)cc1` (stereo unspecified), the “activity change, negative = inhibition” value was 12% (inactive).

For the compound `CCCN1CCN(C(=O)CCCNC(=O)c2ccc(Cl)cc2)CC1`, the “activity change, negative = inhibition” value is 19.3% [at 46.1 µM] (inactive). Turning to `CCc1cccc(C)c1NC(=S)N(CCCN1CCN(C)CC1)Cc1cccs1`, the “activity change, negative = inhibition” value was 9.25% (inactive). With `COc1ccc2nc(N3C(=O)C(O)=C(C(=O)c4ccco4)C3c3ccco3)sc2c1` (stereo unspecified), the “activity change, negative = inhibition” value was 3.18% (inactive). The same measure, in the same setting: next, `COc1ccccc1N1CC(C(=O)Nc2nnc(SCC(=O)NCC3CCCO3)s2)CC1=O` (stereo unspecified): 3.5% (inactive); `NC(CSC1(c2ccccc2)c2ccccc2-c2ccccc21)C(=O)O` (stereo unspecified): 27.2% (inactive).

As to `Cc1cc(C)nc(Nc2n[nH]c(-c3ccccc3N)n2)n1`, the Potency is 6.31 µM (active). As for `CC(C)(C)OC(=O)NNc1c2ccccc2nc2ccccc12`, the Potency is 12.6 µM (active). Consider `COc1cc2c(cc1OC)C(Cc1cc(OC)c(OC)cc1[N+](=O)[O-])=NCC2`, for which the “activity change, negative = inhibition” value was -1.16% (inactive). On the same count and under the same terms, as for `Oc1cccc(CCc2ccccn2)c1`, the figure is 12.1% (inactive); as for `O=C(Nc1nncs1)c1ccccc1NS(=O)(=O)c1cccs1`, 7.55% (inactive). Same read-out and setting: next, `CC(=O)c1cc(C#N)c(N2CCCCC2)nc1C`: 0.572% (inactive); `OC(COc1ccc2ccccc2c1)Cn1cncn1` (stereo unspecified): 0% (inactive); `O=C1CC(c2ccccc2)C(c2ccccc2)=NN1` (stereo unspecified): 1.55% [at 46.1 µM] (inactive). Still for that read-out and setting: next, `CCn1nnc2cc(C(=O)Nc3ccc(C(=O)OC(C)C)cc3)ccc21`: 2.93% (inactive); `Cc1ccccc1N1CC(C(=O)Nc2nnc(SCCC3OCCO3)s2)CC1=O` (stereo unspecified): -10.4% (inactive). Take `Cn1c2ccccc2c2c(C(=O)N3CCN(c4ccc(F)cc4)CC3)cn(C3CCCC3)c(=O)c21`: the Potency is 10 µM (active).

As for `COc1ccc(N2CCN(CCNC(=O)Nc3cc(Cl)ccc3Cl)CC2)cc1`, the “activity change, negative = inhibition” value was 15.1% [at 46.1 µM] (inactive). Take `COc1ccccc1C(=O)Nc1ccccc1C(=O)Nc1ccccc1`: the “activity change, negative = inhibition” value is 7.61% (inactive). Consider `Fc1ccc(N2CCN(Cc3ccc4c(c3)OCO4)CC2)cc1`, for which the “activity change, negative = inhibition” value was -16.6% [at 14.3 µM] (inactive). In the case of `O=C1c2ccccc2C(=O)C1c1ccccc1F`, the “activity change, negative = inhibition” value was 18% (inactive). For the compound `CC(C)(C)NCC(O)COc1cccc2[nH]c(=O)[nH]c12` (stereo unspecified), the “activity change, negative = inhibition” value was -18.2% (inactive).

Regarding `Fc1ccc(-n2ncc3c(Nc4ccc(Oc5ccccc5)cc4)ncnc32)cc1`, the “activity change, negative = inhibition” value is 27% [at 46.1 µM] (inactive). In the case of `Cc1[nH]c2ccc(S(N)(=O)=O)cc2c1C`, the “activity change, negative = inhibition” value was 13.6% (inactive).

In the case of `CCN(CC)c1ccc(S(=O)(=O)N2CCCCC2)cc1NC(=O)C1=COCCO1`, the “activity change, negative = inhibition” value is -10.3% (inactive). On to `CCOc1ccccc1/C=N/Nc1nc2ccccc2o1`, for which the “activity change, negative = inhibition” value is -2.18% (inactive).

With `CCOC(=O)C1CCCN(C(=O)C2CCN(S(=O)(=O)c3ccc(Cl)c(C(F)(F)F)c3)CC2)C1` (stereo unspecified), the “activity change, negative = inhibition” value is -19.3% (inactive).

On to `CC(=O)Nc1cccc(NC(=O)c2c(-c3ccccc3)noc2C)c1`, for which the “activity change, negative = inhibition” value was -0.808% (inactive). Same read-out and setting: as for `O=C(/C=C\NCC(=O)c1ccccc1)c1ccccc1`, the figure is 0.347% (inactive); as for `O=C(c1ccccc1Oc1ccccc1)N1CCN(c2ccc(F)cc2)CC1`, -16.9% (inactive). As for `CC(C)(C)c1ccc(C(=O)NCC(c2ccco2)S(=O)(=O)c2ccc(F)cc2)cc1` (stereo unspecified), the Potency was 12.6 µM (active).

With `O=C(CCCCCCCC(=O)N1CCCCC1)N1CCCCC1`, the “activity change, negative = inhibition” value was -5.69% (inactive). Turning to `C(=N\Nc1ccc2ccccc2n1)/c1ccc2c(c1)OCO2`, the Potency was 2.24 µM (active).

Regarding `CCOC(=O)c1csc(CCNC(=O)c2oc3c(Cl)cc(C)cc3c2C)n1`, the “activity change, negative = inhibition” value is 6.59% (inactive). Regarding `CC/C(C)=N/Nc1nc2sc3c(c2c(=O)[nH]1)CC(C)(C)OC3`, the Potency was 5.01 µM (active). For `CC1=CC(C)(C)Nc2ccc(OC(=O)CN3C(=O)C4CCCCC4C3=O)cc21` (stereo unspecified), the “activity change, negative = inhibition” value is -6.89% (inactive). Still for that read-out and setting: next, `Cc1c(C)c2c(OCC(=O)NCCCO)cc3c(c2oc1=O)CCC(C)(C)O3`: 5.7% [at 46.1 µM] (inactive). Consider `C/C(=N\NC(=O)c1ccccc1F)c1ccccn1`, for which the Potency is 7.08 µM (active). As to `CC(C=Cc1ccccc1)=NNS(=O)(=O)c1ccc([N+](=O)[O-])cc1`, the “activity change, negative = inhibition” value was -16.9% [at 46.1 µM] (inactive). As to `Cc1ccc(C)c(NC(=O)CN(C)C(=O)COc2ccc3ccccc3c2)c1`, the “activity change, negative = inhibition” value is -6.57% (inactive). For the compound `O=C(CN1CCN(c2ccc(O)cc2)CC1)NC1CCCc2ccccc21` (stereo unspecified), the “activity change, negative = inhibition” value was -29.6% (inactive). On to `COC(=O)c1ccc(C(=O)OC)c(NC(=S)N2CCN(c3ccc(F)cc3)CC2)c1`, for which the “activity change, negative = inhibition” value was 0.467% (inactive). `Cc1ccc(/C=N/NC(=O)COc2ccccc2-c2ccccc2)cc1`: the Potency is 1.64 µM (active).
